In the supplement of paper PMC5662767:
Where a name gives a salt, the structure may show the parent alone.

System: Drosophila S2 cl14 SmoIP sensor cells
Test: normalized SmoIP GFP fluorescence (untreated unstimulated = 0%, untreated Hh-stimulated = 100%); higher = more Smo activation sensor fluorescence
Conditions: compound concentration: 2 uM, 24 h
[1] = stimulation: Hh conditioned medium (+Hh)
[2] = stimulation: mock conditioned medium (-Hh)
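Further: flow cytometry read-out as median GFP intensity of gated cells, compounds added 30 min before Hh-conditioned or mock medium, mock-treated cells serving as unstimulated baseline.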

Compound: O=P(O)(O)C(O)(Cn1ccnc1)P(=O)(O)O [Zoledronic-Acid]
- normalized SmoIP GFP fluorescence [1]: 98.3%
- normalized SmoIP GFP fluorescence [2]: -5.54%

Compound: Cn1c(=O)n(-c2ccc(C(C)(C)C#N)cc2)c2c3cc(-c4cnc5ccccc5c4)ccc3ncc21
- normalized SmoIP GFP fluorescence [1]: 113%
- normalized SmoIP GFP fluorescence [2]: -5.01%

Compound: Nc1nc(N)c2nc(-c3ccccc3)c(N)nc2n1 [triamterene]
- normalized SmoIP GFP fluorescence [1]: 104%
- normalized SmoIP GFP fluorescence [2]: -6.06%

Compound: Cc1ccc(C(=O)Cn2c3c(sc2=N)CCCC3)cc1 [pifithrin-alpha]
- normalized SmoIP GFP fluorescence [1]: 98.6%
- normalized SmoIP GFP fluorescence [2]: -1%

Compound: COc1ccc([C@@H]2CC(=O)c3c(O)cc(O)cc3O2)cc1O [Hesperetin]
- normalized SmoIP GFP fluorescence [1]: 111%
- normalized SmoIP GFP fluorescence [2]: -18.9%

Compound: CCc1cccc2c3c([nH]c12)C(CC)(CC(=O)O)OCC3 (stereo not drawn) [Etodolac]
- normalized SmoIP GFP fluorescence [1]: 104%
- normalized SmoIP GFP fluorescence [2]: -3.17%

Compound: Cc1ccccc1C(=O)Nc1ccc(C(=O)N2CCCC(O)c3cc(Cl)ccc32)c(C)c1 (stereo not drawn)
- normalized SmoIP GFP fluorescence [1]: 111%
- normalized SmoIP GFP fluorescence [2]: -6.61%

Compound: NC(=O)c1ccc(I)c([N+](=O)[O-])c1
- normalized SmoIP GFP fluorescence [1]: 115%
- normalized SmoIP GFP fluorescence [2]: -5.22%

Compound: Cc1cc(OCCCS(C)(=O)=O)cc(C)c1-c1cccc(COc2ccc3c(c2)OC[C@H]3CC(=O)O)c1
- normalized SmoIP GFP fluorescence [1]: 120%
- normalized SmoIP GFP fluorescence [2]: -6.79%

Compound: O=C(Nc1c(Cl)cncc1Cl)c1ccc(OC(F)F)c(OCC2CC2)c1 [Roflumilast(Daxas)]
- normalized SmoIP GFP fluorescence [1]: 134%
- normalized SmoIP GFP fluorescence [2]: -8.23%

Compound: CN1CCC[C@@H]1Cc1c[nH]c2ccc(CCS(=O)(=O)c3ccccc3)cc12 [eletriptan-hydrobromide]
- normalized SmoIP GFP fluorescence [1]: 106%
- normalized SmoIP GFP fluorescence [2]: -2.71%

Compound: CNC(=O)c1ccc(C)c(-n2c(C)cc(OCc3ccc(F)cc3F)c(Br)c2=O)c1
- normalized SmoIP GFP fluorescence [1]: 130%
- normalized SmoIP GFP fluorescence [2]: -8.41%

Compound: OCCn1cc(-c2ccc3c(c2)CC/C3=N\O)c(-c2ccncc2)n1
- normalized SmoIP GFP fluorescence [1]: 97.5%
- normalized SmoIP GFP fluorescence [2]: 0.274%

Compound: O=C(O)Cn1nnc(-c2cc(N3CCC(Oc4cc(F)ccc4Br)CC3)no2)n1
- normalized SmoIP GFP fluorescence [1]: 80.4%
- normalized SmoIP GFP fluorescence [2]: 13.3%

Compound: N#Cc1ccc2[nH]c(O)c(-c3ccc(CN4CCOCC4)cn3)c2c1
- normalized SmoIP GFP fluorescence [1]: 108%
- normalized SmoIP GFP fluorescence [2]: -4.35%

Compound: Cc1cc(C(C)(C)C)c(O)c(C)c1CC1=NCCN1 [Oxymetazoline-hydrochloride]
- normalized SmoIP GFP fluorescence [1]: 95.8%
- normalized SmoIP GFP fluorescence [2]: -3.5%

Compound: NC(=O)C(c1ccccc1)(c1ccccc1)[C@@H]1CCN(CCc2ccc3c(c2)CCO3)C1 [darifenacin-hydrobromide]
- normalized SmoIP GFP fluorescence [1]: 116%
- normalized SmoIP GFP fluorescence [2]: 0.0767%

Compound: O=C(Oc1cc(S(=O)(=O)c2ccccc2)ccc1[N+](=O)[O-])c1ccc(Cl)cc1
- normalized SmoIP GFP fluorescence [1]: 146%
- normalized SmoIP GFP fluorescence [2]: 7.6%

Compound: Cc1nccn1CC1CCc2c(c3ccccc3n2C)C1=O (stereo not drawn) [Ondansetron-hydrochloride]
- normalized SmoIP GFP fluorescence [1]: 109%
- normalized SmoIP GFP fluorescence [2]: -2.96%

Compound: O=C(CCCS)NC1CCN(C(=O)COc2ccc(Cl)cc2Cl)CC1 [k-ras-g12c-inhibitor-6]
- normalized SmoIP GFP fluorescence [1]: 113%
- normalized SmoIP GFP fluorescence [2]: -2.82%

Compound: CCOC(=O)c1ccc(N2NC(=O)C(=Cc3ccc([N+](=O)[O-])o3)C2=O)cc1
- normalized SmoIP GFP fluorescence [1]: 119%
- normalized SmoIP GFP fluorescence [2]: 8.94%

Compound: NC1(c2ccc(-c3nc4ccn5c(=O)[nH]nc5c4cc3-c3ccccc3)cc2)CCC1
- normalized SmoIP GFP fluorescence [1]: 102%
- normalized SmoIP GFP fluorescence [2]: 16.8%

Compound: C=CCc1cccc(/C=N/NC(=O)CN2CCN(Cc3ccccc3)CC2)c1O
- normalized SmoIP GFP fluorescence [1]: 154%
- normalized SmoIP GFP fluorescence [2]: -5.53%

Compound: CCCOc1ccc(C(=O)OCCN(CC)CC)cc1N [proparacaine-hcl]
- normalized SmoIP GFP fluorescence [1]: 111%
- normalized SmoIP GFP fluorescence [2]: -2.48%

Compound: O=C(c1ccc(OCCN2CCCCC2)cc1)c1c(-c2ccc(O)cc2)sc2cc(O)ccc12 [Evista]
- normalized SmoIP GFP fluorescence [1]: 118%
- normalized SmoIP GFP fluorescence [2]: 6.52%

Compound: O=C(CSc1nc2c(c(=O)n1-c1ccccc1)SCC2)Nc1ccc(-c2ccccc2)cn1
- normalized SmoIP GFP fluorescence [1]: 110%
- normalized SmoIP GFP fluorescence [2]: -3.16%

Compound: C[C@]1(c2nc3c(C(N)=O)cccc3[nH]2)CCCN1
- normalized SmoIP GFP fluorescence [1]: 117%
- normalized SmoIP GFP fluorescence [2]: -2.96%

Compound: CC(C)(C)c1ccc(C(=O)CCCN2CCC(OC(c3ccccc3)c3ccccc3)CC2)cc1 [ebastine]
- normalized SmoIP GFP fluorescence [1]: 135%
- normalized SmoIP GFP fluorescence [2]: 18.3%

Compound: CN[C@@H](C)C(=O)N[C@H](C(=O)N1CCC[C@H]1C(=O)Nc1snnc1-c1ccccc1)C1CCCCC1
- normalized SmoIP GFP fluorescence [1]: 85.6%
- normalized SmoIP GFP fluorescence [2]: 4.68%

Compound: FC(F)(F)c1ccc(/C=C/c2nc(COc3ccc(CCCCn4ccnn4)cc3)co2)cc1 [Mubritinib-TAK-165]
- normalized SmoIP GFP fluorescence [1]: 149%
- normalized SmoIP GFP fluorescence [2]: -0.747%

Compound: CC(C)C[C@H](NC(=O)CNC(=O)c1cc(Cl)ccc1Cl)B1OC(=O)C(CC(=O)O)(CC(=O)O)O1
- normalized SmoIP GFP fluorescence [1]: 157%
- normalized SmoIP GFP fluorescence [2]: 31%

Compound: Cc1csc(-c2nnc(Nc3ccc(Oc4ncccc4-c4ccnc(N)n4)cc3)c3ccccc23)c1
- normalized SmoIP GFP fluorescence [1]: 102%
- normalized SmoIP GFP fluorescence [2]: -0.747%

Compound: CC(C)c1nc(CN(C)C(=O)N[C@@H](CCN2CCOCC2)C(=O)N[C@H](CC[C@H](Cc2ccccc2)NC(=O)OCc2cncs2)Cc2ccccc2)cs1 [cobicistat-gs-9350]
- normalized SmoIP GFP fluorescence [1]: 113%
- normalized SmoIP GFP fluorescence [2]: 0.474%

Compound: O=c1cc(-c2ccccc2)oc2cc(O)c(O)c(O)c12 [Baicalein]
- normalized SmoIP GFP fluorescence [1]: 108%
- normalized SmoIP GFP fluorescence [2]: 1.24%
